Drawing on PubChem BioAssay AID652042 (Broad Institute, 2013), this text covers activity change, negative = cytotoxicity for 44 compounds.

Molecules are shown by their SMILES. Out of some 1,100 compounds screened, about 350 (32%) were called active. No rule for the calls is given here. The list is a sample of the results. Entries with a potency or affinity are not part of this list.

A short description of the assay: viability loss in CEM21 cells – cell-based, CellTiter-Glo luminescence, cherry-picked, cytotoxicity control for viral fusion inhibitor project, dose response (AID 652042). Conditions: CellTiter-Glo ATP luminescence, 24 h; series mostly up to 35 µM. In general terms: ATP-based viability assays read luminescence as a measure of living cells.
For the compound `O=S(=O)(NCCc1csc(-c2cccnc2)n1)c1ccc(Cl)s1`, the activity change, negative = cytotoxicity result was “inactive”.
In the case of `COc1cccc(/C=N/NC(=O)CC2C(=O)NN=C2C)c1O` (centres undefined), the activity change, negative = cytotoxicity entry is “inactive”.
In the case of `CC(C)(C)OC(=O)N1CCc2onc(-c3ccc(Br)cc3)c2C1=O`, the activity change, negative = cytotoxicity entry was “inactive”.
For the compound `C=CC[n+]1c(-c2ccc(C)cc2)csc1NNC(=O)Nc1ccccc1`, the activity change, negative = cytotoxicity was 1.1% [at 8 µM] (inactive).
As for `COc1ccc(C(C)=O)cc1CC1(C)C(=O)Nc2ccc(-c3ccccc3OC)cc21` (centres undefined), the activity change, negative = cytotoxicity result was “inactive”.
Consider `COc1cc(OCC(=O)NC(C)C)cc2c1C(=O)O[C@@H](C)CCCC(=O)CCCCC2`, for which the activity change, negative = cytotoxicity entry is “inactive”.
Take `CSc1cccc(N2CC(C(=O)Nc3cccc(S(=O)(=O)N4CCCC4)c3)CC2=O)c1` (centres undefined): the activity change, negative = cytotoxicity entry is “inactive”.
As for `CSc1ccc(CN(C)C(=O)c2cccc(S(=O)(=O)N3CCN(Cc4ccccc4)CC3)c2)cc1`, the activity change, negative = cytotoxicity result is “inactive”.
The entry for `COc1cc(NC2c3ccccc3C(=O)N2Cc2ccc3c(c2)OCO3)cc(OC)c1OC` (centres undefined) is “inactive”; for `O=C(NC12CC3CC(CC(C3)C1)C2)OCCNC1CCCCC1` it is “inactive”.
As for `O=C1CCCC2=C1C(c1cccs1)Nc1ccccc1N2` (centres undefined), the activity change, negative = cytotoxicity result is “inactive”.
Take `CC[C@]1(C(=O)OC)[C@H]2C(=O)N(Cc3ccccc3)C(=O)[C@H]2[C@H]2CN=C(SCc3ccc(C#N)cc3)N21`: the activity change, negative = cytotoxicity result was “inactive”.
On to `CCOc1ccc(NS(=O)(=O)c2ccc(C(=O)N(C)CCc3ccc(OC)c(OC)c3)cc2)cc1`, for which the activity change, negative = cytotoxicity entry is “inactive”.
On to `CC(C)C[C@@H](CN(C)N=O)N(C[C@H](Cc1ccccc1)N(CCc1ccccc1)N=O)N=O`, for which the activity change, negative = cytotoxicity entry is “inactive”.
On to `CCc1nc2ccc(C(=O)N3CCN(C(=O)c4ccco4)CC3)cn2c1N(C)Cc1ccc(OC)cc1`, for which the activity change, negative = cytotoxicity entry is “inactive”.
The entry for `C[C@@]12C(=O)N(Cc3ccccc3)CC(=O)N1[C@H]1c3ccccc3OC[C@@H]1[C@@H]2c1ccccc1` is “inactive”; for `O=S1(=O)c2c(cccc2N2CCCCC2)O[C@H](COCc2ccccc2)CN1C1CC1` it is “inactive”; for `Cc1oc(-c2ccc(Cl)cc2)nc1CN1CCCC(C(=O)NCc2cccnc2)C1` (centres undefined) it is “inactive”.
`COc1ccc(CCNC(=O)C2CCCN(Cc3nc(-c4cccc(Cl)c4)oc3C)C2)cc1OC` (centres undefined): the activity change, negative = cytotoxicity result was “inactive”.
`Nc1cc(-c2ccccc2)nn1S(=O)(=O)c1ccc(F)cc1`: the activity change, negative = cytotoxicity entry is “inactive”.
In the case of `c1cnc2ccc(C(c3nnnn3C3CCCCC3)N3CCCCC3)cc2c1` (centres undefined), the activity change, negative = cytotoxicity result is “inactive”.
With `C=CCNc1ncnc2ccc(Br)cc12`, the activity change, negative = cytotoxicity result is “inactive”.
In the case of `c1ccc(CNc2ncnc3ccccc23)cc1`, the activity change, negative = cytotoxicity result was “inactive”.
Then `CCN(C[C@H]1N[C@@](C)(C(=O)OC)[C@H]2C(=O)N(Cc3ccccc3)C(=O)[C@@H]12)S(=O)(=O)c1ccc(C(C)(C)C)cc1`, with “inactive”.
Consider `CC1(Cc2ccc(Cl)cc2)C(=O)Nc2ccc(-c3cccnc3)cc21` (centres undefined), for which the activity change, negative = cytotoxicity result is “inactive”.
`O=C(CNc1ccc(F)cc1)c1ccccc1`: the activity change, negative = cytotoxicity result is “inactive”.
On to `O=C(CCCCn1c(=O)[nH]c2ccccc2c1=O)N1CCN(c2cccc(C(F)(F)F)c2)CC1`, for which the activity change, negative = cytotoxicity entry was “inactive”.
Turning to `COc1cccc(Cl)c1NC(=O)N1CCc2c([nH]c3ccccc23)C1C(F)(F)F` (centres undefined), the activity change, negative = cytotoxicity result was “inactive”.
On to `COc1ccc(N2CCN(C(=O)C3CCC(Cn4c(=S)[nH]c5ccccc5c4=O)CC3)CC2)cc1` (centres undefined), for which the activity change, negative = cytotoxicity result was “inactive”.
With `CC(C)CCSc1nc(N)c(C#N)cc1C#N`, the activity change, negative = cytotoxicity entry was “inactive”.
As for `COC(=O)C1(C(=O)OC)C[C@H](c2ccc(OC)cc2)N(Cc2ccccc2OC)[C@@H]1c1cccs1`, the activity change, negative = cytotoxicity result is “inactive”.
In the case of `COc1ccc(CNc2ncnc3ccccc23)cc1`, the activity change, negative = cytotoxicity result is “inactive”.
On to `CC(C)(C)c1ccc(C(=O)Nc2ccc(CC(=O)O)cc2)o1`, for which the activity change, negative = cytotoxicity entry was “inactive”.
Then `Cc1nn(C)c(C)c1CN(C)S(=O)(=O)c1ccc2ccccc2c1`, with “inactive”; and `CS(=O)(=O)N(Cc1ccc(Cl)cc1)c1ccc(C(=O)NCCC2=CCCCC2)cc1`, with “inactive”; and `Cc1ccc2c(c1)c1c3n2CCN(CC(N)=O)C3CCC1` (centres undefined), with “inactive”.
As for `CO[C@H]1CN(C)C(=O)c2cc(NS(=O)(=O)c3ccc(Cl)cc3)ccc2OC[C@@H](C)N(C)C[C@@H]1C`, the activity change, negative = cytotoxicity result is “inactive”.
With `Cc1cc2ncn(S(=O)(=O)N3CCCCC3)c2cc1C`, the activity change, negative = cytotoxicity entry is “inactive”.
For `CC(C)(C)c1ccc(C(=O)N2CCCCCC2=O)cc1`, the activity change, negative = cytotoxicity result is “inactive”.
`CC(=O)Nc1sc2c(c1C(c1ccc(F)cc1)N1CCOCC1)CCCC2` (centres undefined): the activity change, negative = cytotoxicity result is “inactive”.
On to `CN(C[C@@H](CC1CCCCC1)N(C[C@H](Cc1ccccc1)N(CCc1ccccc1)N=O)N=O)N=O`, for which the activity change, negative = cytotoxicity result is “inactive”.
With `CC[C@]1(C(=O)OC)[C@H]2C(=O)N(Cc3ccccc3)C(=O)[C@H]2[C@H]2CN=C(SCC3CC3)N21`, the activity change, negative = cytotoxicity entry is “inactive”.
With `CO[C@@H]1CN(C)C(=O)c2ccc(NC(C)=O)cc2OC[C@@H](C)N(Cc2cncnc2)C[C@@H]1C`, the activity change, negative = cytotoxicity entry is “inactive”.
`COc1ccc(-c2cn3c(C)c(C(=O)Nc4cccc(NC(C)=O)c4)sc3n2)cc1`: the activity change, negative = cytotoxicity result is “inactive”.
